# Data published in the supplement of paper PMC10849652.
# Targets with a hit are over-represented here; the source holds about 7,900 in all. About 0.6% of all pairs of compound and target were hits. Values without a mark were called inactive.
# What was measured:
# Test in all cases: log2 fold change, soluble protein after heating vs DMSO (PISA); higher = thermal stabilisation; K562 cells, 10 uM, 30 min; active = over 0.2 and 3.5 SD of the protein, either way, in both replicates (recomputed)
# filanesib = compound: CON(C)C(=O)N1N=C(c2cc(F)ccc2F)S[C@@]1(CCCN)c1ccccc1 [filanesib]
# Method in brief: (§1)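 Values are thermal stability changes relative to control samples and are taken from duplicates. They are stated as log2 fold changes. Before quantification by TMTpro 16plex LC-MS/MS with equalised channel sums, K562 cells at 2×10^6 cells/mL were treated with 10 μM compound for 30 min, heated in aliquots for 3 min across 48°C-58°C, pooled, extracted in PBS with 0.5% NP-40 at 4°C, and centrifuged at 21,000xg for 90 min to give the soluble supernatant.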
# idasanutlin = compound: COc1cc(C(=O)O)ccc1NC(=O)[C@@H]1N[C@@H](CC(C)(C)C)[C@](C#N)(c2ccc(Cl)cc2F)[C@H]1c1cccc(Cl)c1F [idasanutlin]
# Method in brief: as §1
# alisertib = compound: COc1cc(Nc2ncc3c(n2)-c2ccc(Cl)cc2C(c2c(F)cccc2OC)=NC3)ccc1C(=O)O [alisertib]
# Method in brief: as §1
# [1] = compound: COc1cc2nc(-c3cc(F)ccc3O)nc(N[C@@H]3CNC[C@H]3C(C)(C)O)c2cc1OC
# Method in brief: as §1
# gefitinib = compound: COc1cc2ncnc(Nc3ccc(F)c(Cl)c3)c2cc1OCCCN1CCOCC1 [gefitinib]
# Method in brief: as §1
# [2] = compound: COc1cccc2cc(-c3nc([C@H]4CC[C@H](C(=O)O)CC4)n4ncnc(N)c34)[nH]c12
# Method in brief: as §1
# lapatinib = compound: CS(=O)(=O)CCNCc1ccc(-c2ccc3ncnc(Nc4ccc(OCc5cccc(F)c5)c(Cl)c4)c3c2)o1 [lapatinib]
# Method in brief: as §1
# [3] = compound: CS(=O)(=O)c1ccc(-c2cnc(N)c(C(=O)Nc3ccccc3)n2)cc1
# Method in brief: as §1
# [4] = compound: C[C@@H]1COCCN1C2=NC(=NC(=C2)C3(CC3)S(=O)(=O)C)C4=C5C=CNC5=CC=C4
# Method in brief: as §1
# ispinesib = compound: Cc1ccc(C(=O)N(CCCN)[C@@H](c2nc3cc(Cl)ccc3c(=O)n2Cc2ccccc2)C(C)C)cc1 [ispinesib]
# Method in brief: as §1
# zotarolimus = compound: CO[C@H]1C[C@@H]2CC[C@@H](C)[C@@](O)(O2)C(=O)C(=O)N2CCCC[C@H]2C(=O)O[C@H]([C@H](C)C[C@@H]2CC[C@H](n3cnnn3)[C@H](OC)C2)CC(=O)[C@H](C)/C=C(\C)[C@@H](O)[C@@H](OC)C(=O)[C@H](C)C[C@H](C)/C=C/C=C/C=C/1C [zotarolimus]
# Method in brief: as §1
# pictilisib = compound: CS(=O)(=O)N1CCN(Cc2cc3nc(-c4cccc5[nH]ncc45)nc(N4CCOCC4)c3s2)CC1 [pictilisib]
# Method in brief: as §1
# [5] = compound: C[C@H](C1=CC=C(C=C1)C(=O)NC2=C3C=CNC3=NC=C2)N
# Method in brief: as §1
# duvelisib = compound: C[C@H](Nc1ncnc2nc[nH]c12)c1cc2cccc(Cl)c2c(=O)n1-c1ccccc1 [duvelisib]
# Method in brief: as §1
# gandotinib = compound: Cc1cc(Nc2cc(CN3CCOCC3)c3nc(C)c(Cc4ccc(Cl)cc4F)n3n2)n[nH]1 [gandotinib]
# Method in brief: as §1
# tozasertib = compound: Cc1cc(Nc2cc(N3CCN(C)CC3)nc(Sc3ccc(NC(=O)C4CC4)cc3)n2)n[nH]1 [tozasertib]
# Method in brief: as §1
# [6] = compound: Cc1cc(SCc2sc(-c3ccc(C(F)(F)F)cc3)nc2C)ccc1OCC(=O)O
# Method in brief: as §1
# [7] = compound: COC1=CC=C(C=C1)CN2C=CC3=C2C=C(C=C3)C(=O)NO
# Method in brief: as §1
# crizotinib = compound: C[C@@H](Oc1cc(-c2cnn(C3CCNCC3)c2)cnc1N)c1c(Cl)ccc(F)c1Cl [crizotinib]
# Method in brief: as §1
# doramapimod = compound: Cc1ccc(-n2nc(C(C)(C)C)cc2NC(=O)Nc2ccc(OCCN3CCOCC3)c3ccccc23)cc1 [doramapimod]
# Method in brief: as §1
# Sequence of UniProt Q32MZ4 (Q32MZ4 whole entry, looked up): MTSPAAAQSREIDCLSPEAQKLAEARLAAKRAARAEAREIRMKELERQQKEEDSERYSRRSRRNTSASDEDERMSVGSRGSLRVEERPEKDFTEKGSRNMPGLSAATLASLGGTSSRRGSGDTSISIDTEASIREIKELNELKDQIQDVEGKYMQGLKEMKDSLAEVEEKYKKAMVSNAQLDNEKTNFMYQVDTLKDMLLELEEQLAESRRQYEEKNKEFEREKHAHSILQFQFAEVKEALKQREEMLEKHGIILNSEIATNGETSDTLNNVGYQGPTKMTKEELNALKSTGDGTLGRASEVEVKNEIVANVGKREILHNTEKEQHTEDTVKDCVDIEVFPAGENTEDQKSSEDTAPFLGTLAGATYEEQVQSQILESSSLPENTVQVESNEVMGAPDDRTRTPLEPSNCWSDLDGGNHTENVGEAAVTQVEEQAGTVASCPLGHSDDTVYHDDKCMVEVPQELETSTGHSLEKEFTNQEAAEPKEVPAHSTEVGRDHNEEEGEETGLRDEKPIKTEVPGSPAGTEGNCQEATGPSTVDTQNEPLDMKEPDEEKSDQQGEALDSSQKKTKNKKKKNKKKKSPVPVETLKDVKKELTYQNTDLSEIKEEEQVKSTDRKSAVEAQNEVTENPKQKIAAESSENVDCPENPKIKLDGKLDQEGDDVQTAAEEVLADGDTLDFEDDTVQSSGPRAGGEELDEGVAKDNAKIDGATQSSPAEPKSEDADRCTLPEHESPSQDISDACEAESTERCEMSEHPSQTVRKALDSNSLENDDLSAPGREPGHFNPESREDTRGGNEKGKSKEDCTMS
# Sequence of UniProt Q9BQD3 (Q9BQD3 whole entry, looked up): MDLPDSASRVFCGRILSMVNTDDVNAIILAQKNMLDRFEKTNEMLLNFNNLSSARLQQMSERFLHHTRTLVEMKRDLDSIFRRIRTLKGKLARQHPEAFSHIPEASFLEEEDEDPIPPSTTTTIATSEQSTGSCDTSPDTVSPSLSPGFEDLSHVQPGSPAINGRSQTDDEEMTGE
# Sequence of UniProt Q9NX70 (Q9NX70 whole entry, looked up): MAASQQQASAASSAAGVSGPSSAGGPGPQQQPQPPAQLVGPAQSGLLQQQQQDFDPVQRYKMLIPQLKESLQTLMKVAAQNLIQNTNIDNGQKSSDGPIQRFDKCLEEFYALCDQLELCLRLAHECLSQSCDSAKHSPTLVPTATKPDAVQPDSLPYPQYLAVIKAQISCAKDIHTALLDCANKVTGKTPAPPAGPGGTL
# Sequence of UniProt Q86UD3 (Q86UD3 whole entry, looked up): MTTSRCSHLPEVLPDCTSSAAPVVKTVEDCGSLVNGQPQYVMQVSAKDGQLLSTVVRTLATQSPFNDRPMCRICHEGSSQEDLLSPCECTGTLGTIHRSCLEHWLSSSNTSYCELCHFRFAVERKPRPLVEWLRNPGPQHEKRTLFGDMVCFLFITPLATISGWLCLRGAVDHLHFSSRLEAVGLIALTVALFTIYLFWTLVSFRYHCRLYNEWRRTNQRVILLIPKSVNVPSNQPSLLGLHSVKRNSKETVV
# Sequence of UniProt Q9NQX7 (Q9NQX7 whole entry, looked up): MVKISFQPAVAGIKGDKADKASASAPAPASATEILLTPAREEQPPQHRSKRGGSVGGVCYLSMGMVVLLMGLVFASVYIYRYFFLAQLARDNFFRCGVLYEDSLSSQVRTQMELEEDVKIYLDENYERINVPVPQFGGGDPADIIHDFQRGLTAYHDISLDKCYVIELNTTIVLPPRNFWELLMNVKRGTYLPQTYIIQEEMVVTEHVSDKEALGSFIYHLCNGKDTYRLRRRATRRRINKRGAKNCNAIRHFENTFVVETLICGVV
# Sequence of UniProt Q9H1H9 (Q9H1H9 whole entry, looked up): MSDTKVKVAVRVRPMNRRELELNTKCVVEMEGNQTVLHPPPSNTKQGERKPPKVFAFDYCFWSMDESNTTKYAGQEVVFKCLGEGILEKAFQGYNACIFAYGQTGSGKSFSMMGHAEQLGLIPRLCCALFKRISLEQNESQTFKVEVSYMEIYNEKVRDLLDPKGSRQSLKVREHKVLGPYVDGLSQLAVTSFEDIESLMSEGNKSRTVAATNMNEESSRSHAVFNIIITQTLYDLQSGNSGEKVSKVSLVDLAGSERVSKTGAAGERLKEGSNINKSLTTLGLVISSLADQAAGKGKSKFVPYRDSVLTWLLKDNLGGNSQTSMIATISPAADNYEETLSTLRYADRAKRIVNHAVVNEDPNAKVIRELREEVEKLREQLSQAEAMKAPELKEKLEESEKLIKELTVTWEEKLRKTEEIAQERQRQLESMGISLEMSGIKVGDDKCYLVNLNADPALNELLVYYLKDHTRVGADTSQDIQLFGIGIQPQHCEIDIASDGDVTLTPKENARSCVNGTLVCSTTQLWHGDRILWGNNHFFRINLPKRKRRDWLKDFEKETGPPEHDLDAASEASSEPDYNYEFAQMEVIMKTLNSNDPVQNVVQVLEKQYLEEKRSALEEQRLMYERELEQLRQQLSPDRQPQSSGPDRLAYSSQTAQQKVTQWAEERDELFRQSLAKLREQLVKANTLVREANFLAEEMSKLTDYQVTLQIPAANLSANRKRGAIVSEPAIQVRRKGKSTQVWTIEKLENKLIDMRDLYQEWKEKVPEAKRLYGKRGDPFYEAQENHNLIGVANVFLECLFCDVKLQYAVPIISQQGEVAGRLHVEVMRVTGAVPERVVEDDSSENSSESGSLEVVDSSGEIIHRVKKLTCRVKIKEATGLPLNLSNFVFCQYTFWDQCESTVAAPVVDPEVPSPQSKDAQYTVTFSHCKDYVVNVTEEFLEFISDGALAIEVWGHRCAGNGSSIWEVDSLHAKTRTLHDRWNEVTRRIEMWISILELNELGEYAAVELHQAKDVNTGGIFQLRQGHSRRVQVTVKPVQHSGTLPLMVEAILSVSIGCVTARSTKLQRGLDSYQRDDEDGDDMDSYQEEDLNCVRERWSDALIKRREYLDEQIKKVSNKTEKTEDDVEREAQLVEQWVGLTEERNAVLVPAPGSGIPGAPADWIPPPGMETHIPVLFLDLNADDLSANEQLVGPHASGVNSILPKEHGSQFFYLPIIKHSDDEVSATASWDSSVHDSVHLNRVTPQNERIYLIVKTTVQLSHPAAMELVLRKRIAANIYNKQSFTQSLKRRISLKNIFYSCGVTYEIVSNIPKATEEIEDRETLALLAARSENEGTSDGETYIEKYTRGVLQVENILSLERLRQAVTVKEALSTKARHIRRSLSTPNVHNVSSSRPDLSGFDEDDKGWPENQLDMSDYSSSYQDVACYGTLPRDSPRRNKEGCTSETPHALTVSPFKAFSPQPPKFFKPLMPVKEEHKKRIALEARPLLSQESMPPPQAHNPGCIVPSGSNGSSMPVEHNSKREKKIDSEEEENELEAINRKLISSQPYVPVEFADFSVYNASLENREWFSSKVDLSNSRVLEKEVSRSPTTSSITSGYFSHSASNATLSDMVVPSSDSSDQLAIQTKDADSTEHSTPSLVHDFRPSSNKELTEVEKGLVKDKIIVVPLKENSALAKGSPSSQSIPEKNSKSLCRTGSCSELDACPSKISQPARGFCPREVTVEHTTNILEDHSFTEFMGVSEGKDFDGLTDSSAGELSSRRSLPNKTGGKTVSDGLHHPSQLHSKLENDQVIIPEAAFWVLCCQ
# Sequence of UniProt Q8WYH8 (Q8WYH8 whole entry, looked up): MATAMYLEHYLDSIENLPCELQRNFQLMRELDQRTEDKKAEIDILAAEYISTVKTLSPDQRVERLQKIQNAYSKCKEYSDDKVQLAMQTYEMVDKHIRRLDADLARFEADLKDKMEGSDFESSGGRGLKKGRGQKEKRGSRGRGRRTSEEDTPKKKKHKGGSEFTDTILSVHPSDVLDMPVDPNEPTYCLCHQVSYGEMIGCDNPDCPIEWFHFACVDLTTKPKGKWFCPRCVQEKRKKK
# Sequence of UniProt Q13164 (Q13164 whole entry, looked up): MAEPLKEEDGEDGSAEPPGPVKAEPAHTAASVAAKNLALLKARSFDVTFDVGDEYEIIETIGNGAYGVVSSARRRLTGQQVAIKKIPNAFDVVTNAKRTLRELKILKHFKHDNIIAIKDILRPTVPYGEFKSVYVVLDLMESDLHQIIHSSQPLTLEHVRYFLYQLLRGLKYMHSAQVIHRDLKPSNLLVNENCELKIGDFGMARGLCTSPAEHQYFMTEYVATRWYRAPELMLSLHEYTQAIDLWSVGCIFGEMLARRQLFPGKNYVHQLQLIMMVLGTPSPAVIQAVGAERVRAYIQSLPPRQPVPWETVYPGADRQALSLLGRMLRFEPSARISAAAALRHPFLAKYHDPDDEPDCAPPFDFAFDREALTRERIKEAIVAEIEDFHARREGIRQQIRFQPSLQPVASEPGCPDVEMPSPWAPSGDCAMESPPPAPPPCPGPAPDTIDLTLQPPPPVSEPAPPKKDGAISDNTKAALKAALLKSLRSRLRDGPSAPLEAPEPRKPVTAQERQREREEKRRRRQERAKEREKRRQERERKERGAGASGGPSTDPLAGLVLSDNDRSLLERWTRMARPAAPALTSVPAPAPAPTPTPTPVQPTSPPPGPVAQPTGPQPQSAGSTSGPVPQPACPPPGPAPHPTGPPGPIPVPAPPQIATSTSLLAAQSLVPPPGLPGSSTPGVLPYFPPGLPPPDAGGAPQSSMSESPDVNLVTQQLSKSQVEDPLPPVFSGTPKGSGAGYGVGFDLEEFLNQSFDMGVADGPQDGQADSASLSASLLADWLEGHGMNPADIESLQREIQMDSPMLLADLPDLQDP
# Sequence of UniProt O15243 (O15243 whole entry, looked up): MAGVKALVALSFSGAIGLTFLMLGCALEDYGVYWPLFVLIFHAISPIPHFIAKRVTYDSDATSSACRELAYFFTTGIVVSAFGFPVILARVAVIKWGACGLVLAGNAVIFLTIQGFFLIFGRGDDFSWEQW
# Sequence of UniProt Q52LA3 (Q52LA3 whole entry, looked up): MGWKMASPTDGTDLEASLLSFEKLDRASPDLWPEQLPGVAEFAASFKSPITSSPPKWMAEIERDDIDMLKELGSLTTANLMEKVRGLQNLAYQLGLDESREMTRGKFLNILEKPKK
target,measurement,setting,value
MAP4 isoform 5 (UniProt P27816),log2 fold change,filanesib,-0.039
same,log2 fold change,idasanutlin,-0.025
same,log2 fold change,alisertib,0.143
same,log2 fold change,[1],-0.033
same,log2 fold change,gefitinib,-0.005
same,log2 fold change,[2],-0.045
same,log2 fold change,lapatinib,0.036
same,log2 fold change,[3],0.096
same,log2 fold change,[4],-0.159
same,log2 fold change,ispinesib,-0.042
MFSD12 isoform 3 (UniProt Q6NUT3),log2 fold change,filanesib,-0.197
same,log2 fold change,zotarolimus,0.024
same,log2 fold change,idasanutlin,-0.097
same,log2 fold change,pictilisib,0.069
same,log2 fold change,[3],0.17
same,log2 fold change,[5],-0.213
same,log2 fold change,duvelisib,0.109
same,log2 fold change,gandotinib,-0.122
same,log2 fold change,tozasertib,0.063
same,log2 fold change,[6],0.065
LSR (UniProt M0QZL9),log2 fold change,filanesib,0.168
same,log2 fold change,[3],-0.03
same,log2 fold change,[4],0.118
IP6K1 (UniProt Q92551),log2 fold change,filanesib,0.037
same,log2 fold change,zotarolimus,0.151
same,log2 fold change,idasanutlin,-0.044
same,log2 fold change,alisertib,0.042
same,log2 fold change,[1],1.11 (active)
same,log2 fold change,[2],0.091
same,log2 fold change,lapatinib,0.128
same,log2 fold change,pictilisib,0.13
same,log2 fold change,[3],0.129
same,log2 fold change,[4],-0.072
same,log2 fold change,[5],0.295
same,log2 fold change,duvelisib,0.065
same,log2 fold change,gandotinib,-0.145
same,log2 fold change,tozasertib,-0.027
same,log2 fold change,[6],0.23
same,log2 fold change,ispinesib,-0.437
IPP (UniProt Q9Y573),log2 fold change,idasanutlin,0.051
LIN52 (UniProt Q52LA3),log2 fold change,alisertib,-0.924 (active)
same,log2 fold change,[2],0
same,log2 fold change,duvelisib,-0.087
same,log2 fold change,[6],-0.059
LEPROT (UniProt O15243),log2 fold change,zotarolimus,-0.056
same,log2 fold change,idasanutlin,0.31
same,log2 fold change,alisertib,-0.027
same,log2 fold change,[2],0.041
same,log2 fold change,pictilisib,-0.212
same,log2 fold change,[4],-0.149
same,log2 fold change,[5],0.083
same,log2 fold change,duvelisib,0.045
same,log2 fold change,gandotinib,0.081
same,log2 fold change,tozasertib,0.003
same,log2 fold change,[6],-0.026
LRRFIP1 isoform 4 (UniProt Q32MZ4),log2 fold change,[7],-0.061
same,log2 fold change,zotarolimus,0.202
same,log2 fold change,idasanutlin,0.108
same,log2 fold change,pictilisib,-0.046
same,log2 fold change,crizotinib,0.012
same,log2 fold change,[4],0.175
same,log2 fold change,[5],0.59
same,log2 fold change,duvelisib,0.025
same,log2 fold change,gandotinib,0.548
same,log2 fold change,[6],-0.025
same,log2 fold change,doramapimod,-0.016
MARCHF3 (UniProt Q86UD3),log2 fold change,filanesib,-0.272
same,log2 fold change,[1],0.027
same,log2 fold change,gefitinib,-0.195
same,log2 fold change,lapatinib,-0.033
same,log2 fold change,[3],0.243
same,log2 fold change,[4],0.029
LDLRAP1 (UniProt Q5SW96),log2 fold change,[7],0.023
same,log2 fold change,crizotinib,0.004
same,log2 fold change,doramapimod,0.18
same,log2 fold change,ispinesib,-0.088
ING5 (UniProt Q8WYH8),log2 fold change,[7],0.208
same,log2 fold change,zotarolimus,0.014
same,log2 fold change,alisertib,0.003
same,log2 fold change,[1],0.127
same,log2 fold change,[2],0.179
same,log2 fold change,lapatinib,-0.128
same,log2 fold change,crizotinib,-0.36
same,log2 fold change,[5],-0.018
same,log2 fold change,tozasertib,-0.079
same,log2 fold change,doramapimod,-0.019
KMT5A (UniProt Q9NQR1),log2 fold change,filanesib,0.976 (active)
same,log2 fold change,pictilisib,0.368
same,log2 fold change,[3],0.018
same,log2 fold change,gandotinib,0.038
LRRCC1 (UniProt Q9C099),log2 fold change,idasanutlin,-0.069
same,log2 fold change,duvelisib,0.09
same,log2 fold change,tozasertib,0.006
same,log2 fold change,[6],0.013
same,log2 fold change,ispinesib,-0.301
MED29 (UniProt Q9NX70),log2 fold change,idasanutlin,0.1
same,log2 fold change,alisertib,-0.571
same,log2 fold change,[1],-0.77 (active)
same,log2 fold change,gefitinib,0.058
same,log2 fold change,[2],0.115
same,log2 fold change,lapatinib,-0.028
same,log2 fold change,duvelisib,-0.025
same,log2 fold change,[6],0.171
MFSD1 isoform 6 (UniProt Q9H3U5),log2 fold change,filanesib,-0.123
same,log2 fold change,zotarolimus,-0.108
same,log2 fold change,idasanutlin,-0.01
same,log2 fold change,alisertib,-0.035
same,log2 fold change,[1],0.019
same,log2 fold change,gefitinib,-0.021
same,log2 fold change,[2],0.181
same,log2 fold change,lapatinib,-0.026
same,log2 fold change,pictilisib,0.055
same,log2 fold change,[3],0.035
same,log2 fold change,[4],0.076
same,log2 fold change,[5],-0.03
same,log2 fold change,gandotinib,-0.077
same,log2 fold change,tozasertib,0.041
same,log2 fold change,ispinesib,-0.367 (active)
KIZ (UniProt Q2M2Z5),log2 fold change,[7],-0.008
same,log2 fold change,zotarolimus,0.269
same,log2 fold change,idasanutlin,-0.019
same,log2 fold change,[1],-0.064
same,log2 fold change,lapatinib,0.066
same,log2 fold change,pictilisib,-0.215
same,log2 fold change,crizotinib,-0.032
same,log2 fold change,[5],-0.115
same,log2 fold change,gandotinib,0.063
same,log2 fold change,doramapimod,0.071
same,log2 fold change,ispinesib,-0.047
IKZF1 (UniProt R9R4D9),log2 fold change,[7],-0.167
same,log2 fold change,zotarolimus,-0.192
same,log2 fold change,[1],0.084
same,log2 fold change,lapatinib,0.037
same,log2 fold change,pictilisib,0.059
same,log2 fold change,crizotinib,0.028
same,log2 fold change,[5],-0.078
same,log2 fold change,duvelisib,0.042
same,log2 fold change,gandotinib,0.244
same,log2 fold change,tozasertib,-0.066
same,log2 fold change,[6],-0.12
same,log2 fold change,doramapimod,0.235
MAPK11 (UniProt Q15759),log2 fold change,[7],-0.126
same,log2 fold change,pictilisib,0.068
same,log2 fold change,crizotinib,-0.115
same,log2 fold change,gandotinib,-0.083
same,log2 fold change,tozasertib,0.268
same,log2 fold change,ispinesib,-0.334
LMNA isoform 2 (UniProt P02545),log2 fold change,tozasertib,0.357
KIF21A (UniProt H0YI78),log2 fold change,ispinesib,-0.041
ITPRID2 (UniProt P28290),log2 fold change,[7],0
same,log2 fold change,[1],0.141
same,log2 fold change,lapatinib,-0.141
same,log2 fold change,crizotinib,-0.201
same,log2 fold change,[4],0.229
same,log2 fold change,doramapimod,-0.056
same,log2 fold change,ispinesib,-0.035
KIF13A isoform 4 (UniProt Q9H1H9),log2 fold change,filanesib,-0.684
same,log2 fold change,zotarolimus,0.03
same,log2 fold change,idasanutlin,-0.081
same,log2 fold change,[3],-0.363
same,log2 fold change,[5],-0.019
ITM2C (UniProt Q9NQX7),log2 fold change,filanesib,-0.275
same,log2 fold change,zotarolimus,-0.047
same,log2 fold change,idasanutlin,-0.061
same,log2 fold change,[1],-0.12
same,log2 fold change,gefitinib,-0.092
same,log2 fold change,lapatinib,-0.045
same,log2 fold change,pictilisib,-0.149
same,log2 fold change,[3],0.117
same,log2 fold change,[4],0.239
same,log2 fold change,[5],0.137
same,log2 fold change,duvelisib,-0.034
same,log2 fold change,gandotinib,0.083
same,log2 fold change,[6],0.011
same,log2 fold change,ispinesib,0.051
MAGED1 isoform 2 (UniProt Q9Y5V3),log2 fold change,filanesib,0.264
same,log2 fold change,zotarolimus,0.001
same,log2 fold change,idasanutlin,0.054
same,log2 fold change,[1],-0.058
same,log2 fold change,gefitinib,0.228
same,log2 fold change,lapatinib,0.034
same,log2 fold change,[3],-0.012
same,log2 fold change,[4],0.096
same,log2 fold change,[5],0.205
same,log2 fold change,duvelisib,0.05
same,log2 fold change,[6],-0.008
MAPK7 (UniProt Q13164),log2 fold change,[7],-0.066
same,log2 fold change,idasanutlin,0.003
same,log2 fold change,pictilisib,0.108
same,log2 fold change,crizotinib,0.773 (active)
same,log2 fold change,[4],0.03
same,log2 fold change,gandotinib,0.304
same,log2 fold change,doramapimod,0.057
KXD1 (UniProt Q9BQD3),log2 fold change,zotarolimus,0.073
same,log2 fold change,idasanutlin,-0.021
same,log2 fold change,alisertib,-0.019
same,log2 fold change,[1],0.042
same,log2 fold change,[2],0.342 (active)
same,log2 fold change,lapatinib,-0.054
same,log2 fold change,pictilisib,0.063
same,log2 fold change,[4],0.118
same,log2 fold change,[5],-0.009
same,log2 fold change,duvelisib,0.067
same,log2 fold change,gandotinib,-0.156
same,log2 fold change,tozasertib,-0.046
same,log2 fold change,[6],0.012
same,log2 fold change,ispinesib,-0.078
